Results taken from the supplement of paper PMC10037445.
Whole data set: some 2,900 compounds, median “NF-kB SEAP reporter activity, fold change vs agonist alone” near 0.99, cut for the highest 2% near 2.6. The sample as a whole holds a higher share of the highest values than the screen did.

What was measured:
RAW-Dual [1] = assay: NF-kB SEAP reporter activity, fold change vs agonist alone; higher = enhanced NF-kB activity; details: library stock concentration (final ~1000-fold dilution): 10 mM, cytotoxicity flag (confluency mask): not cytotoxic
Procedure, shortened: (§1)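 Cytotoxic wells were those whose IncuCyte confluency was below 70% of agonist controls in both mask sets. The cells were RAW-Dual macrophages at 50,000 cells/well in DMEM on 384-well plates, dosed with 50 nL of library stock by pin tool, stimulated with a PRR agonist 1 h later, and kept at 37 °C, 5% CO2 for 20 hours. IRF and NF-κB reporter activity, as fold change over agonist-alone wells, came from supernatant read by QuantiLuc luminescence and QuantiBlue absorbance, respectively.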

RAW-Dual [2] = assay: NF-kB SEAP reporter activity, fold change vs agonist alone; cytotoxicity flag (confluency mask): not cytotoxic; higher = enhanced NF-kB activity
Procedure, shortened: as §1

[3] = agonist: ODN 1826 (TLR9) 0.5 ug/mL
[4] = agonist: Pam2CSK4 (TLR2/6) 0.1 ug/mL
[5] = agonist: Pam3CSK4 (TLR2/1) 0.1 ug/mL

| SMILES | NF-kB SEAP reporter activity (RAW-Dual [1]; agonist: Imiquimod (TLR7) […]) | NF-kB SEAP reporter activity (RAW-Dual [1]; agonist: MPLA (TLR4) […]) | NF-kB SEAP reporter activity (RAW-Dual [2]; agonist: LPS (TLR4) 0.1 ug/mL) | NF-kB SEAP reporter activity (RAW-Dual [2]; [3]) | NF-kB SEAP reporter activity (RAW-Dual [2]; [4]) | NF-kB SEAP reporter activity (RAW-Dual [2]; [5]) |
| --- | --- | --- | --- | --- | --- | --- |
| COc1cc(-c2cc(-c3ccc(Cl)cc3)nc(=O)[nH]2)ccc1O | 1.09 | 1.15 |  |  |  |  |
| CCN(CC)CC#CCOC(=O)C(O)(c1ccccc1)C1CCCCC1.Cl (stereo unspecified) (library stock concentration (final ~1000-fold dilution): 10 mM) |  |  | 2.01 | 0.958 | 0.963 | 1.3 |
| O=C(Nc1cc(C(F)(F)F)ccc1N1CCN(Cc2ccccn2)CC1)c1ccc(-c2ccncc2)o1 (library stock concentration (final ~1000-fold dilution): 10 mM) |  |  | 1.25 | 0.731 | 0.657 | 0.818 |
| CNC(=O)C(NC(=O)C(CC(C)C)C(O)C(=O)NO)C(C)(C)C (stereo unspecified) | 1.08 | 1.38 |  |  |  |  |
| CC(C)CCN1c2nc(Nc3cc(F)c(O)c(F)c3)ncc2N(C)C(=O)C1C (stereo unspecified) (library stock concentration (final ~1000-fold dilution): 10 mM) |  |  | 4.3 | 2.63 | 1.02 | 2.05 |
| Oc1c(F)cc(-c2cnccc2-c2ccc(N3CCOCC3)cc2)cc1F | 1.08 | 0.911 |  |  |  |  |
| COc1cc(-c2cc(-c3ccc(Cl)cc3)nc(=O)[nH]2)ccc1O (library stock concentration (final ~1000-fold dilution): 10 mM) |  |  | 1.6 | 0.991 | 1.22 | 1.39 |
| Oc1c(F)cc(-c2cnccc2-c2ccc(N3CCOCC3)cc2)cc1F (library stock concentration (final ~1000-fold dilution): 10 mM) |  |  | 1.12 | 0.913 | 0.947 | 0.73 |
| O=C(Nc1cc(C(F)(F)F)ccc1N1CCN(Cc2ccccn2)CC1)c1ccc(-c2ccncc2)o1 | 0.609 | 1.03 |  |  |  |  |
| CNC(=O)C(NC(=O)C(CC(C)C)C(O)C(=O)NO)C(C)(C)C (stereo unspecified) (library stock concentration (final ~1000-fold dilution): 10 mM) |  |  | 1.09 | 1.01 | 1.04 | 1.01 |
| CCN(CC)CC#CCOC(=O)C(O)(c1ccccc1)C1CCCCC1.Cl (stereo unspecified) | 1.75 | 1.46 |  |  |  |  |
| CC(C)CCN1c2nc(Nc3cc(F)c(O)c(F)c3)ncc2N(C)C(=O)C1C (stereo unspecified) | 2.84 | 2.55 |  |  |  |  |
